Unmarked numbers belong to inactive results.
Test system: Vero E6 infected with SARS-CoV-2
Test: inhibition of SARS-CoV-2 cytopathic effect; higher = more antiviral protection, active = above 15
Conditions: 48 h

| SMILES | inhibition of SARS-CoV-2 cytopathic effect (1 nM) [%] | inhibition of SARS-CoV-2 cytopathic effect (8.33 nM) [%] | inhibition of SARS-CoV-2 cytopathic effect (100 nM) [%] | inhibition of SARS-CoV-2 cytopathic effect (833.33 nM) [%] | inhibition of SARS-CoV-2 cytopathic effect (10000 nM) |
| --- | --- | --- | --- | --- | --- |
| O=C(N[C@H]1CN2CCC1CC2)c1cc2cccc(Cl)c2s1 | -0.49 | -1.25 | 2.35 | -1.74 | -7.63% |
| CC[C@]1(O)C[C@H]2CN(CCc3c([nH]c4ccccc34)[C@@](C(=O)OC)(c3cc4c(cc3OC)N(C=O)[C@H]3[C@@](O)(C(=O)OC)[C@H](OC(C)=O)[C@]5(CC)C=CCN6CC[C@]43[C@@H]65)C2)C1 [Vincristine (sulfate)] | -1.47 | -1.12 | 0.94 | 0.14 | -0.29% |
| O=C(COc1ccc(Cl)cc1)N[C@H]1CC[C@H](NC(=O)COc2ccc(Cl)cc2)CC1 | -0.57 | -0.23 | 3.35 | 6.09 | 15.7% (active) |
| Cc1ccc(NC(=O)c2cccc(N(C)C)c2)cc1NC(=O)c1ccc(O)cc1 | -3.41 | -1.26 | 6.65 | 1.14 | 6.69% |
| Brc1c(NC2=NCCN2)ccc2nccnc12 [brimonidine] | 4.55 | 0.66 | 0.75 | 2.72 | 0.94% |
| C[N+](C)(C)CCCCCC[N+](C)(C)C [hexamethonium] | -0.33 | 1.65 | 0.44 | -0.93 | -1.17% |
| Oc1ccc(C2(c3ccccc3F)CCC(F)(F)CC2)cc1 | 1.54 | -0.41 | -0.21 | -1.05 | 0% |

Source: the supplement of paper PMC13380429
